From the supplement of paper PMC4466140

biological target: AgAbp1; assay: SPOT peptide array binding signal intensity (averaged, normalized) (arbitrary units (background-subtracted, floor 0; scale differs between SH3 domains)); higher = stronger binding of the SH3 domain to the peptide
Outline: (§1)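 GST-fused SH3 domains from four yeast species were expressed in E. coli BL21(DE3), purified on glutathione Sepharose and incubated at 10 μg/ml overnight at 4°C in TBS-based blocking buffer on cellulose membranes carrying synthetic 15-mer peptides, with cysteines replaced by serines. Bound protein was detected with anti-GST antibody, an HRP anti-mouse secondary and luminol, then imaged and quantified with Genespotter. Binding signal is the normalized, background-subtracted spot intensity averaged over replicates, in arbitrary units that differ between domains.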

Row | Binder | SPOT peptide array binding signal intensity
1 | PPPPPPPPPPLPQSL | 6.5

biological target: AgBbc1; assay: as above
Outline: as §1

Row | Binder | SPOT peptide array binding signal intensity
2 | PPPPPPPPPPLPQSL | ≤ 0

biological target: AgBem1-D1; assay: as above
Outline: as §1

Row | Binder | SPOT peptide array binding signal intensity
3 | PPPPPPPPPPLPQSL | ≤ 0

biological target: AgBzz1-D1; assay: as above
Outline: as §1

Row | Binder | SPOT peptide array binding signal intensity
4 | PPPPPPPPPPLPQSL | 23.5

biological target: AgBzz1-D2; assay: as above
Outline: as §1

Row | Binder | SPOT peptide array binding signal intensity
5 | PPPPPPPPPPLPQSL | ≤ 0

biological target: AgCyk3; assay: as above
Outline: as §1

Row | Binder | SPOT peptide array binding signal intensity
6 | PPPPPPPPPPLPQSL | 1

biological target: AgFus1; assay: as above
Outline: as §1

Row | Binder | SPOT peptide array binding signal intensity
7 | PPPPPPPPPPLPQSL | ≤ 0

biological target: AgHof1; assay: as above
Outline: as §1

Row | Binder | SPOT peptide array binding signal intensity
8 | PPPPPPPPPPLPQSL | 366

biological target: AgHse1; assay: as above
Outline: as §1

Row | Binder | SPOT peptide array binding signal intensity
9 | PPPPPPPPPPLPQSL | 18

biological target: AgLsb1; assay: as above
Outline: as §1

Row | Binder | SPOT peptide array binding signal intensity
10 | PPPPPPPPPPLPQSL | ≤ 0

biological target: AgLsb4; assay: as above
Outline: as §1

Row | Binder | SPOT peptide array binding signal intensity
11 | PPPPPPPPPPLPQSL | ≤ 0

biological target: AgMyo5; assay: as above
Outline: as §1

Row | Binder | SPOT peptide array binding signal intensity
12 | PPPPPPPPPPLPQSL | 561

biological target: AgNbp2; assay: as above
Outline: as §1

Row | Binder | SPOT peptide array binding signal intensity
13 | PPPPPPPPPPLPQSL | 33

biological target: AgRvs167; assay: as above
Outline: as §1

Row | Binder | SPOT peptide array binding signal intensity
14 | PPPPPPPPPPLPQSL | ≤ 0

biological target: AgSho1; assay: as above
Outline: as §1

Row | Binder | SPOT peptide array binding signal intensity
15 | PPPPPPPPPPLPQSL | 3

biological target: AgSla1-D1-D2; assay: as above
Outline: as §1

Row | Binder | SPOT peptide array binding signal intensity
16 | PPPPPPPPPPLPQSL | 1

biological target: AgSla1-D3; assay: as above
Outline: as §1

Row | Binder | SPOT peptide array binding signal intensity
17 | PPPPPPPPPPLPQSL | 1.5

biological target: CaAbp1-D1; assay: as above
Outline: as §1

Row | Binder | SPOT peptide array binding signal intensity
18 | PPPPPPPPPPLPQSL | 29.5

biological target: CaAbp1-D2; assay: as above
Outline: as §1

Row | Binder | SPOT peptide array binding signal intensity
19 | PPPPPPPPPPLPQSL | ≤ 0

biological target: CaBbc1; assay: as above
Outline: as §1

Row | Binder | SPOT peptide array binding signal intensity
20 | PPPPPPPPPPLPQSL | ≤ 0

biological target: CaBem1-D1; assay: as above
Outline: as §1

Row | Binder | SPOT peptide array binding signal intensity
21 | PPPPPPPPPPLPQSL | 5

biological target: CaBzz1-D1; assay: as above
Outline: as §1

Row | Binder | SPOT peptide array binding signal intensity
22 | PPPPPPPPPPLPQSL | 2040

biological target: CaBzz1-D2; assay: as above
Outline: as §1

Row | Binder | SPOT peptide array binding signal intensity
23 | PPPPPPPPPPLPQSL | 268

biological target: CaCyk3; assay: as above
Outline: as §1

Row | Binder | SPOT peptide array binding signal intensity
24 | PPPPPPPPPPLPQSL | 1

biological target: CaFus1; assay: as above
Outline: as §1

Row | Binder | SPOT peptide array binding signal intensity
25 | PPPPPPPPPPLPQSL | 23

biological target: CaHof1; assay: as above
Outline: as §1

Row | Binder | SPOT peptide array binding signal intensity
26 | PPPPPPPPPPLPQSL | 0.75

biological target: CaHse1; assay: as above
Outline: as §1

Row | Binder | SPOT peptide array binding signal intensity
27 | PPPPPPPPPPLPQSL | 2.25

biological target: CaLsb1; assay: as above
Outline: as §1

Row | Binder | SPOT peptide array binding signal intensity
28 | PPPPPPPPPPLPQSL | 0.5

biological target: CaLsb4; assay: as above
Outline: as §1

Row | Binder | SPOT peptide array binding signal intensity
29 | PPPPPPPPPPLPQSL | ≤ 0

biological target: CaMyo5; assay: as above
Outline: as §1

Row | Binder | SPOT peptide array binding signal intensity
30 | PPPPPPPPPPLPQSL | 156

biological target: CaNbp2; assay: as above
Outline: as §1

Row | Binder | SPOT peptide array binding signal intensity
31 | PPPPPPPPPPLPQSL | 67.5

biological target: CaRvs167; assay: as above
Outline: as §1

Row | Binder | SPOT peptide array binding signal intensity
32 | PPPPPPPPPPLPQSL | ≤ 0

biological target: CaRvs167-3; assay: as above
Outline: as §1

Row | Binder | SPOT peptide array binding signal intensity
33 | PPPPPPPPPPLPQSL | ≤ 0

biological target: CaSho1; assay: as above
Outline: as §1

Row | Binder | SPOT peptide array binding signal intensity
34 | PPPPPPPPPPLPQSL | 4

biological target: CaSla1-D1-D2; assay: as above
Outline: as §1

Row | Binder | SPOT peptide array binding signal intensity
35 | PPPPPPPPPPLPQSL | ≤ 0

biological target: CaSla1-D3; assay: as above
Outline: as §1

Row | Binder | SPOT peptide array binding signal intensity
36 | PPPPPPPPPPLPQSL | ≤ 0

biological target: ScAbp1; assay: as above
Outline: as §1

Row | Binder | SPOT peptide array binding signal intensity
37 | PPPPPPPPPPLPQSL | 1

biological target: ScBbc1; assay: as above
Outline: as §1

Row | Binder | SPOT peptide array binding signal intensity
38 | PPPPPPPPPPLPQSL | ≤ 0

biological target: ScBem1-D1; assay: as above
Outline: as §1

Row | Binder | SPOT peptide array binding signal intensity
39 | PPPPPPPPPPLPQSL | ≤ 0

biological target: ScBzz1-D1; assay: as above
Outline: as §1

Row | Binder | SPOT peptide array binding signal intensity
40 | PPPPPPPPPPLPQSL | 4

biological target: ScBzz1-D2; assay: as above
Outline: as §1

Row | Binder | SPOT peptide array binding signal intensity
41 | PPPPPPPPPPLPQSL | 2

biological target: ScCyk3; assay: as above
Outline: as §1

Row | Binder | SPOT peptide array binding signal intensity
42 | PPPPPPPPPPLPQSL | ≤ 0

biological target: ScFus1; assay: as above
Outline: as §1

Row | Binder | SPOT peptide array binding signal intensity
43 | PPPPPPPPPPLPQSL | ≤ 0

biological target: ScHof1; assay: as above
Outline: as §1

Row | Binder | SPOT peptide array binding signal intensity
44 | PPPPPPPPPPLPQSL | 92.8

biological target: ScHse1; assay: as above
Outline: as §1

Row | Binder | SPOT peptide array binding signal intensity
45 | PPPPPPPPPPLPQSL | 19

biological target: ScLsb1; assay: as above
Outline: as §1

Row | Binder | SPOT peptide array binding signal intensity
46 | PPPPPPPPPPLPQSL | ≤ 0

biological target: ScLsb2; assay: as above
Outline: as §1

Row | Binder | SPOT peptide array binding signal intensity
47 | PPPPPPPPPPLPQSL | ≤ 0

biological target: ScLsb3; assay: as above
Outline: as §1

Row | Binder | SPOT peptide array binding signal intensity
48 | PPPPPPPPPPLPQSL | 49

biological target: ScLsb4; assay: as above
Outline: as §1

Row | Binder | SPOT peptide array binding signal intensity
49 | PPPPPPPPPPLPQSL | ≤ 0

biological target: ScMyo3; assay: as above
Outline: as §1

Row | Binder | SPOT peptide array binding signal intensity
50 | PPPPPPPPPPLPQSL | 1500

biological target: ScMyo5; assay: as above
Outline: as §1

Row | Binder | SPOT peptide array binding signal intensity
51 | PPPPPPPPPPLPQSL | 677

biological target: ScNbp2; assay: as above
Outline: as §1

Row | Binder | SPOT peptide array binding signal intensity
52 | PPPPPPPPPPLPQSL | ≤ 0

biological target: ScPex13; assay: as above
Outline: as §1

Row | Binder | SPOT peptide array binding signal intensity
53 | PPPPPPPPPPLPQSL | 526

biological target: ScRvs167; assay: as above
Outline: as §1

Row | Binder | SPOT peptide array binding signal intensity
54 | PPPPPPPPPPLPQSL | ≤ 0

biological target: ScSho1; assay: as above
Outline: as §1

Row | Binder | SPOT peptide array binding signal intensity
55 | PPPPPPPPPPLPQSL | 28.5

biological target: ScSla1-D1-D2; assay: as above
Outline: as §1

Row | Binder | SPOT peptide array binding signal intensity
56 | PPPPPPPPPPLPQSL | 3.5

biological target: ScSla1-D3; assay: as above
Outline: as §1

Row | Binder | SPOT peptide array binding signal intensity
57 | PPPPPPPPPPLPQSL | ≤ 0

biological target: SpAbp1-D1; assay: as above
Outline: as §1

Row | Binder | SPOT peptide array binding signal intensity
58 | PPPPPPPPPPLPQSL | 4

biological target: SpBbc1; assay: as above
Outline: as §1

Row | Binder | SPOT peptide array binding signal intensity
59 | PPPPPPPPPPLPQSL | 1

biological target: SpBzz1-D1; assay: as above
Outline: as §1

Row | Binder | SPOT peptide array binding signal intensity
60 | PPPPPPPPPPLPQSL | 4430

biological target: SpBzz1-D2; assay: as above
Outline: as §1

Row | Binder | SPOT peptide array binding signal intensity
61 | PPPPPPPPPPLPQSL | 41

biological target: SpCyk3; assay: as above
Outline: as §1

Row | Binder | SPOT peptide array binding signal intensity
62 | PPPPPPPPPPLPQSL | ≤ 0

biological target: SpHof1; assay: as above
Outline: as §1

Row | Binder | SPOT peptide array binding signal intensity
63 | PPPPPPPPPPLPQSL | ≤ 0

biological target: SpHof1-2; assay: as above
Outline: as §1

Row | Binder | SPOT peptide array binding signal intensity
64 | PPPPPPPPPPLPQSL | 4

biological target: SpHof1-3; assay: as above
Outline: as §1

Row | Binder | SPOT peptide array binding signal intensity
65 | PPPPPPPPPPLPQSL | ≤ 0

biological target: SpHse1; assay: as above
Outline: as §1

Row | Binder | SPOT peptide array binding signal intensity
66 | PPPPPPPPPPLPQSL | 13.5

biological target: SpLsb1; assay: as above
Outline: as §1

Row | Binder | SPOT peptide array binding signal intensity
67 | PPPPPPPPPPLPQSL | 0.5

biological target: SpLsb4; assay: as above
Outline: as §1

Row | Binder | SPOT peptide array binding signal intensity
68 | PPPPPPPPPPLPQSL | 23

biological target: SpMyo1; assay: as above
Outline: as §1

Row | Binder | SPOT peptide array binding signal intensity
69 | PPPPPPPPPPLPQSL | 1510

biological target: SpNbp2; assay: as above
Outline: as §1

Row | Binder | SPOT peptide array binding signal intensity
70 | PPPPPPPPPPLPQSL | 17

biological target: SpPex13; assay: as above
Outline: as §1

Row | Binder | SPOT peptide array binding signal intensity
71 | PPPPPPPPPPLPQSL | ≤ 0

biological target: SpRvs167; assay: as above
Outline: as §1

Row | Binder | SPOT peptide array binding signal intensity
72 | PPPPPPPPPPLPQSL | 72.5

biological target: SpSla1-D1-D2; assay: as above
Outline: as §1

Row | Binder | SPOT peptide array binding signal intensity
73 | PPPPPPPPPPLPQSL | ≤ 0

biological target: SpSla1-D3; assay: as above
Outline: as §1

Row | Binder | SPOT peptide array binding signal intensity
74 | PPPPPPPPPPLPQSL | ≤ 0
